# Experimental data as given in paper PMC7862700, “An all-to-all approach to the identification of sequence-specific readers for epigenetic DNA modifications on cytosine”.
# Experiments:
# Test in all cases: DAPPL (digital affinity profiling via proximity ligation, sequencing); 10 mM Tris-HCl pH 7.5, 50 mM NaCl, 1 mM DTT, 4% glycerol, room temperature, 30 min; GST-TFs on glutathione beads, 16-mer random dsDNA library, 0.1% formaldehyde crosslink after washing; high values mean tight binding
# Conditions in all cases: protein: recombinant; tags: N-terminal GST; dsDNA, one strand shown
# FLI1 = target: T1, FLI1 (Homo sapiens, UniProt Q01543 1-452)
# T1 sequence: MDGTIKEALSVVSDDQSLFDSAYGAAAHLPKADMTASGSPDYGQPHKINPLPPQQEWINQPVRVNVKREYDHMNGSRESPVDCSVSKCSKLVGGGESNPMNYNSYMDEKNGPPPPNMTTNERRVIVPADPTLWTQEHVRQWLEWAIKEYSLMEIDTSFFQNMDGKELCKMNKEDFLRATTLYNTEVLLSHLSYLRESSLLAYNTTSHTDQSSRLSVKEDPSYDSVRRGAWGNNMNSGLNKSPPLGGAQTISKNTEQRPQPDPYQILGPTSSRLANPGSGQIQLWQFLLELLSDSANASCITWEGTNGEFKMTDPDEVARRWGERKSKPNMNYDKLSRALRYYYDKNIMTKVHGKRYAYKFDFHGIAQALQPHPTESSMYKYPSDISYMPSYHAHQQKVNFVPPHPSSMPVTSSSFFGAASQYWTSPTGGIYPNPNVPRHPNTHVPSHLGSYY
# Summary of the method: (§1)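 Pools were built from human transcription factors expressed in yeast as GST fusions, captured on glutathione beads and DNA-barcoded, along with a tag-only sample. Incubation with 200 nmole of a 16-mer random double-stranded DNA library lasted 30 min at room temperature in Tris/NaCl/DTT/glycerol buffer, and was followed by washing, 0.1% formaldehyde crosslinking, proximity ligation, PCR amplification and Illumina NextSeq500 sequencing. Binding signal is the quotient of each hexamer's read frequency for a factor and its frequency for the tag-only sample.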
# ELK1 = target: T2, ELK1 (Homo sapiens, UniProt P19419 1-428)
# T2 sequence: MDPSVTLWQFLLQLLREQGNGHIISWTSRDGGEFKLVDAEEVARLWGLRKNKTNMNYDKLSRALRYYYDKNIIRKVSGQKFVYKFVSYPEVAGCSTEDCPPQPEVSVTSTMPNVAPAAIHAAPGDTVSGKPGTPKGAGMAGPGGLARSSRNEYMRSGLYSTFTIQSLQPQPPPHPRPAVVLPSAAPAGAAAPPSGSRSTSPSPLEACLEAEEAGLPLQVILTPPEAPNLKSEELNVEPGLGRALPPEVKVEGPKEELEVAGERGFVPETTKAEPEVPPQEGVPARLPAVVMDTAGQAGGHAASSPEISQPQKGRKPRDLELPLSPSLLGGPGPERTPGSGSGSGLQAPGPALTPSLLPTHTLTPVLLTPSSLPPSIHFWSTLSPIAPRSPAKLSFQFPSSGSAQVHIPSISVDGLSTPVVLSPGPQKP
# Summary of the method: as §1
# GABPA = target: T3, GABPA (Homo sapiens, UniProt Q06546 1-454)
# T3 sequence: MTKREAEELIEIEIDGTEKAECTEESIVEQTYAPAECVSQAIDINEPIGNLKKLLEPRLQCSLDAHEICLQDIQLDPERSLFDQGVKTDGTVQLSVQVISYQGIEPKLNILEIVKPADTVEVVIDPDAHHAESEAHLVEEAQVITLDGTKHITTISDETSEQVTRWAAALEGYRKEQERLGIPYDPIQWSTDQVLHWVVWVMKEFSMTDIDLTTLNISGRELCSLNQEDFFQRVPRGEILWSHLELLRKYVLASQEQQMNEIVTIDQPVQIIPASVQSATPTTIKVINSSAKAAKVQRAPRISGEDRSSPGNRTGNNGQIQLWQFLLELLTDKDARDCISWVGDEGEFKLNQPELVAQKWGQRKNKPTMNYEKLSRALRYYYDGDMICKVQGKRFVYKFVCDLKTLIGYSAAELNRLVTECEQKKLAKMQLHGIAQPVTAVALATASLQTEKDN
# Summary of the method: as §1
# ERG = target: T4, ERG (Homo sapiens, UniProt P11308 1-479)
# T4 sequence: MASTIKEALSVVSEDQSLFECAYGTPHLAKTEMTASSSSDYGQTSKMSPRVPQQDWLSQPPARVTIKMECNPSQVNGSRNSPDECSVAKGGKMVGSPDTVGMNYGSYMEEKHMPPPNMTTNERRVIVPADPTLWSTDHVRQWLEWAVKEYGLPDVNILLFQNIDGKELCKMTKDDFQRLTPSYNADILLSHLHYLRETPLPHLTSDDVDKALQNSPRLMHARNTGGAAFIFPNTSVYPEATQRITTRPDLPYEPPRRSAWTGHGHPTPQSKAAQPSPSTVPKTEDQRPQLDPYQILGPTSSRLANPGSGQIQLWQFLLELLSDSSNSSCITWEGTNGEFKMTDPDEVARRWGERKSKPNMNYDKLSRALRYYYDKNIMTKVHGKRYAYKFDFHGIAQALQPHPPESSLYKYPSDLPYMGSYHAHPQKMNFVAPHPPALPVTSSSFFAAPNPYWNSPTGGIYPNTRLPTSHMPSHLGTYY
# Summary of the method: as §1
# ELF1 = ELF1 (Homo sapiens, UniProt P32519 1-619)
# ELF1, sequence (P32519 whole entry): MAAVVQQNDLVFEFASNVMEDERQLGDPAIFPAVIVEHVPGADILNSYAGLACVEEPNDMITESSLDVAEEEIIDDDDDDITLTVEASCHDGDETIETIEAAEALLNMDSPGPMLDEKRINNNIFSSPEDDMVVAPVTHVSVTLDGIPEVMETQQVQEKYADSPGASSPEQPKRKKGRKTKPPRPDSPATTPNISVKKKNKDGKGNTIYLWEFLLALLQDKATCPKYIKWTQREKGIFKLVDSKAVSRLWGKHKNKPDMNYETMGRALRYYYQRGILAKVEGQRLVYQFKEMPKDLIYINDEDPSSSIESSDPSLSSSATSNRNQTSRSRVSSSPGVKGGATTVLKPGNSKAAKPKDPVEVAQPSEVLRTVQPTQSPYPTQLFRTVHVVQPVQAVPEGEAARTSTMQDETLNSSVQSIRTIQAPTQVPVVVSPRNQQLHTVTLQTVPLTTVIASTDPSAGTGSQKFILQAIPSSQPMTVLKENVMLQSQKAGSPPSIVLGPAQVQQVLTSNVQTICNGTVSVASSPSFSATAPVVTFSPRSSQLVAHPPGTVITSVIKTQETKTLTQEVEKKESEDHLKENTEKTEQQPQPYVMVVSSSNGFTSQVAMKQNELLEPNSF
# Summary of the method: as §1
# EHF = target: T5, EHF (Homo sapiens, UniProt Q9NZC4 1-300)
# T5 sequence: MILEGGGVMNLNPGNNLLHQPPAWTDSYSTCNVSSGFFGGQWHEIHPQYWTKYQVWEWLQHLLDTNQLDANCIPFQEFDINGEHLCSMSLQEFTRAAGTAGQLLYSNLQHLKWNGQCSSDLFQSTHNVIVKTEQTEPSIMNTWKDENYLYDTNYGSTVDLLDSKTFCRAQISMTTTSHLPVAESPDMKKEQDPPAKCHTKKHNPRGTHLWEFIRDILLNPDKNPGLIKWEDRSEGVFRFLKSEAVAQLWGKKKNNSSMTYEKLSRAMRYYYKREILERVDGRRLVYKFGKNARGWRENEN
# Summary of the method: as §1
# SPI1 = SPI1 (Homo sapiens, UniProt P17947 1-270)
# Summary of the method: as §1
# SPIB = SPIB (Homo sapiens, UniProt Q01892 1-262)
# SPIB, sequence (Q01892 whole entry): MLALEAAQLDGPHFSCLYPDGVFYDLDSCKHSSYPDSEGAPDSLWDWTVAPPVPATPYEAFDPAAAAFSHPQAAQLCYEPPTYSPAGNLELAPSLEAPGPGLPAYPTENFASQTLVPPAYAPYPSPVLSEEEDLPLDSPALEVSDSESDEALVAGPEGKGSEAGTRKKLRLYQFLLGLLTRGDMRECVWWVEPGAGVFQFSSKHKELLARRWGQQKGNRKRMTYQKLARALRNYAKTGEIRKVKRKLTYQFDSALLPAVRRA
# Summary of the method: as §1
# ELK3 = target: T6, ELK3 (Homo sapiens, UniProt P41970 1-407)
# T6 sequence: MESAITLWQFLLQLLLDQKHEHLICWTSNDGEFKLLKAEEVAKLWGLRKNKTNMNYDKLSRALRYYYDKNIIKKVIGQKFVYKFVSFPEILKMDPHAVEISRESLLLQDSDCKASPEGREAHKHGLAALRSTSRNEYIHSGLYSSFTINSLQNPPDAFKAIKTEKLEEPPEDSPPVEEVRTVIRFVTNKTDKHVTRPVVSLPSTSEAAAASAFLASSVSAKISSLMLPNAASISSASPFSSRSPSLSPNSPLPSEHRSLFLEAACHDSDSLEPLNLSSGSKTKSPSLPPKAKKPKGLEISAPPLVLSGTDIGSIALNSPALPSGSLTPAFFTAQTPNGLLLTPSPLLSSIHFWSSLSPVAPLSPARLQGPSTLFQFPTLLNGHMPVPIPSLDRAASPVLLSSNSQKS
# Summary of the method: as §1
# ETV5 = ETV5 (Homo sapiens, UniProt P41161 1-510)
# ETV5, sequence (P41161 whole entry): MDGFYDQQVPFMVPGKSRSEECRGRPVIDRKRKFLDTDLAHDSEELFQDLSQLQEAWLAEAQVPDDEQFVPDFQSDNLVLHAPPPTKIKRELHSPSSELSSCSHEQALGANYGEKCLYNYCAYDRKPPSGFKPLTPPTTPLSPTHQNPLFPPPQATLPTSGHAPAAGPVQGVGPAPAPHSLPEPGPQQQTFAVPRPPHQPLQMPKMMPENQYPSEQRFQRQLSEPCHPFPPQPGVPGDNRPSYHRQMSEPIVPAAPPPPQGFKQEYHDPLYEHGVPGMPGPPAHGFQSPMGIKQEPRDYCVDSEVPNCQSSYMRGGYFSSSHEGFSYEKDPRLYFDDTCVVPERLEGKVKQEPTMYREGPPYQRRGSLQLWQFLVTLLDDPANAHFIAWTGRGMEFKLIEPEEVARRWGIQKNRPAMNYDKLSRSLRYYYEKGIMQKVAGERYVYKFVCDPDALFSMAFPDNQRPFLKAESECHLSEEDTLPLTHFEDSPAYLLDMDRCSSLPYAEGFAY
# Summary of the method: as §1
sequence,measurement,setting,value
ATTGGC,binding signal,FLI1,"1.23 fold enrichment (6-mer frequency, TF over GST control)"
same,binding signal,ELK1,"1.11 fold enrichment (6-mer frequency, TF over GST control)"
same,binding signal,GABPA,"1.09 fold enrichment (6-mer frequency, TF over GST control)"
same,binding signal,ERG,"1.05 fold enrichment (6-mer frequency, TF over GST control)"
same,binding signal,ELF1,"1.13 fold enrichment (6-mer frequency, TF over GST control)"
same,binding signal,EHF,"1.15 fold enrichment (6-mer frequency, TF over GST control)"
same,binding signal,SPI1,"1.01 fold enrichment (6-mer frequency, TF over GST control)"
same,binding signal,SPIB,"1.13 fold enrichment (6-mer frequency, TF over GST control)"
same,binding signal,ELK3,"1.16 fold enrichment (6-mer frequency, TF over GST control)"
same,binding signal,ETV5,"1.07 fold enrichment (6-mer frequency, TF over GST control)"
